Assay results from PubChem BioAssay (NCATS).
Records with an inconclusive call do not appear. Calls of active or inactive are those of the source. Calls come from the whole dose curve; as a rule, active = well fitted curve in the direction sought with a large enough effect; inconclusive = small, poorly fitted or top-dose-only effect, or another doubt; inactive = no such curve, though single readings can be large; an effect the other way counts as inactive or inconclusive.

Legend:
[1] = target: Glutathione peroxidase 1 (Homo sapiens) (UniProt P07203); assay: Primary qHTS Assay for Inhibitors of Recombinant Selenoprotein Glutathione Peroxidase 1 (GPX1) (AID 1845191); note: nearly all actives have a fitted effect of over 65% in size
Summary of the method: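 GR-coupled readout: NADPH consumption tracked by fluorescence, ex 340/em 450 nm, at t=0 and after 15 min at RT. Final mix 10 nM GPX1, 1 mM GSH, 0.5 mM CHP, 0.5 mM NADPH, 100 nM GR, 0.01% BSA, following 30 min enzyme–compound preincubation.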

[2] = target: Phospholipid hydroperoxide glutathione peroxidase GPX4 (Homo sapiens) (UniProt P36969); assay: Primary qHTS Assay for Inhibitors of Recombinant Selenoprotein Glutathione Peroxidase 4 (GPX4) (AID 1845192); note: nearly all actives have a fitted effect of over 65% in size
Summary of the method: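 Steps: GPX4 plus compound, 30 min RT; add GR/GSH/NADPH master mix; start with cumene hydroperoxide; read 340/450 nm fluorescence at 0 and 15 min. Finals were 200 nM GPX4, 1 mM GSH, 0.5 mM CHP, 0.5 mM NADPH, 100 nM GR.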

CRL-7250 = normal cell line; assay: Cytotoxic Profiling of Annotated Libraries Using Quantitative High-Throughput Screening (AID 1296008); settings: Five cell lines viability, CellTiter-Glo ATP luminescence, 48-72 h; max response: stronger effect = lower value; note: nearly all actives have a fitted effect of over 60% in size; note: potency is the fitted concentration of half-maximal effect; for max response: % is set by controls: 0 for no effect and ±100 for the full control effect
Summary of the method: (§1)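 Cells exposed to compounds for 48 or 72 hr at 37 degrees Celsius. Viability read as ATP-coupled luminescence with CellTiter-Glo after 10 min at room temperature.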

HEK293 = assay: as above; settings: Five cell lines viability, CellTiter-Glo ATP luminescence, 48-72 h; max response: stronger effect = lower value
Summary of the method: as §1

HaCat = assay: as above; settings: Five cell lines viability, CellTiter-Glo ATP luminescence, 48-72 h; max response: stronger effect = lower value
Summary of the method: as §1

NIH3T3 = assay: as above; settings: Five cell lines viability, CellTiter-Glo ATP luminescence, 48-72 h; max response: stronger effect = lower value
Summary of the method: as §1

[3] = system: Zika virus NS2B-NS3 protease (linked construct); assay: Primary screen NINDS Rhodamine qHTS for Zika virus inhibitors (AID 1347160); note: nearly all actives have a fitted effect of over 55% in size
Summary of the method: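 Single-chain NS2B-NS3 protease, 25 nM, pH 8.0; compounds preincubated 15 min. Activity: Rhodamine110 release from 1.5 microM substrate over 15 min, room temperature, data fitted to 4-parameter Hill.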

[4] = Primary qHTS for inhibitors of nuclear receptor binding SET domain protein 2 (NSD2) in an isogenic RCH-ACV NSD2 p.E1099K mutant (9B) (AID 1645876); note: nearly all actives have a fitted effect of over 70% in size; note: potency is the fitted concentration of half-maximal effect
[5] = target: Luciferin 4-monooxygenase (Photinus pyralis) (UniProt P08659); assay: Primary firefly luciferase (FLuc) qHTS assay for identification of artifact compounds. (AID 1845220); settings: outcome: dose series up to 54.1 µM unless noted; note: nearly all actives have a fitted effect of over 60% in size
Summary of the method: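 Titrated compounds were incubated 15 min at RT, protected from light, with luciferin and ATP at 10 uM; reaction started with 10 nM FLuc, luminescence imaged at 5 min, and concentration-response fitted by Hill equation.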

[6] = Primary fluorescence-based thiol-reactive (MSTI) qHTS assay for identification of artifact compounds. (AID 1845221); note: nearly all actives have a fitted effect of over 65% in size; note: potency is the fitted concentration of half-maximal effect
Summary of the method: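 One-hour, room-temperature, dark incubation of compound with 4 uM MSTI in PBS (pH 7.4, 2% DMSO) precedes a fluorescence read at 525 nm excitation, 598 nm emission; Hill-equation fitting yields concentration-response values.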

[7] = system: Nanoluciferase (engineered Oplophorus gracilirostris luciferase); assay: Primary Nanoluciferase (NLuc) qHTS assay for identification of artifact compounds. (AID 1845222);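 note: NLuc secreted into diluted conditioned medium of S16 cells; 0% = DMSO and -100% = no enzyme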
Summary of the method: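 qHTS format, against NLuc in S16 cell-conditioned medium. Nano-Glo substrate 1:100 was added after 15 min at room temperature. Luminescence was taken after a further 5 min.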

C33A = assay: Primary qHTS to identify gynecologic anti-cancer compounds using libraries of approved drugs and bioactive compounds (AID 1345084); settings: Gynecologic cancer cell panel viability, ATPlite luminescence, 48 h; series mostly up to 57.5 µM; note: nearly all actives have a fitted effect of over 55% in size; note: potency is the fitted concentration of half-maximal effect
Summary of the method: (§2)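 In this quantitative HTS, cell killing is estimated from loss of ATP-dependent luciferase light. Cells see five compound concentrations over a 48 h exposure.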

CASKI = assay: as above; settings: Gynecologic cancer cell panel viability, ATPlite luminescence, 48 h; series mostly up to 57.5 µM
Summary of the method: as §2

Es-2 = assay: as above; settings: Gynecologic cancer cell panel viability, ATPlite luminescence, 48 h; series mostly up to 57.5 µM
Summary of the method: as §2

Hek293T = assay: as above; settings: Gynecologic cancer cell panel viability, ATPlite luminescence, 48 h, control line for the selectivity index; series mostly up to 57.5 µM
Summary of the method: as §2

OV90 = assay: as above; settings: Gynecologic cancer cell panel viability, ATPlite luminescence, 48 h; series mostly up to 57.5 µM
Summary of the method: as §2

Tov-21-G = assay: as above; settings: Gynecologic cancer cell panel viability, ATPlite luminescence, 48 h; series mostly up to 57.5 µM
Summary of the method: as §2

[8] = Primary qHTS for inhibitors of nuclear receptor binding SET domain protein 2 (NSD2) in an RCH-ACV wild type WT cells (2C) (AID 1645877); note: nearly all actives have a fitted effect of over 70% in size; note: potency is the fitted concentration of half-maximal effect
PA-1 = assay: Primary qHTS to identify gynecologic anti-cancer compounds using libraries of approved drugs and bioactive compounds (AID 1345084); settings: Gynecologic cancer cell panel viability, ATPlite luminescence, 48 h; series mostly up to 57.5 µM; note: nearly all actives have a fitted effect of over 55% in size; note: potency is the fitted concentration of half-maximal effect
Summary of the method: as §2

Tov112D = assay: as above; settings: Gynecologic cancer cell panel viability, ATPlite luminescence, 48 h; series mostly up to 57.5 µM
Summary of the method: as §2

Chain of Phospholipid hydroperoxide glutathione peroxidase GPX4 (Homo sapiens) (P36969 whole entry, looked up): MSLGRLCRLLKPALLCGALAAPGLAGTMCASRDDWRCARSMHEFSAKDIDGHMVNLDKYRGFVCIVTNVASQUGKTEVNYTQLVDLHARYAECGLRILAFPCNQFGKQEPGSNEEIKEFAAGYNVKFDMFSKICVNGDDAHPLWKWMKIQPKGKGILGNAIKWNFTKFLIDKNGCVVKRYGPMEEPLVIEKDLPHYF
Chain of Glutathione peroxidase 1 (Homo sapiens) (P07203 whole entry, looked up): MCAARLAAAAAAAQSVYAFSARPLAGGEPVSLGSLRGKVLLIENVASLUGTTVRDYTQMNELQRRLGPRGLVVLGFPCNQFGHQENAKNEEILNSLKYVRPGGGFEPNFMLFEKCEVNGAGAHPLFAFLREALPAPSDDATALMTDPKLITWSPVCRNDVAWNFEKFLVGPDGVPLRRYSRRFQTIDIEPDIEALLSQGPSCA

O=C(CC1NCCC[C@H]1O)Cn1cnc2cc(Br)c(Cl)cc2c1=O (some centres undefined)
inactive: Potency [1] | Potency [2] | max response (CRL-7250) -5.15% | max response (HEK293) -10.4% | max response (HaCat) -11.7% | max response (NIH3T3) -4.52%

COC1CC(O[C@H]2CC[C@@]3(C)C(CCC4C3CC[C@]3(C)[C@@H](C5=CC(=O)OC5)CC[C@]43O)C2)OC(C)C1O (some centres undefined)
inactive: Potency [3] | Potency [1] | Potency [2] | outcome [5] | Potency [6] | Potency [7] | max response (NIH3T3) -0.0473%
active: Potency [4] 14.2 nM | Potency (CRL-7250) 31.7 nM | Potency (HEK293) 79.6 nM | Potency (HaCat) 178 nM | Potency (C33A) 100 nM | Potency (CASKI) 141 nM | Potency (Es-2) 158 nM | Potency (Hek293T) 141 nM | Potency (OV90) 398 nM | Potency (Tov-21-G) 89.1 nM

C[N@@+]1(CC2CC2)CC[C@]23c4c5ccc(O)c4O[C@H]2C(=O)CC[C@@]3(O)[C@H]1C5
inactive: Potency [3] | Potency [4] | Potency [8] | Potency [2] | outcome [5] | Potency [6] | Potency [7] | max response (CRL-7250) 2.78% | max response (HEK293) 0.678% | max response (HaCat) -19.5% | max response (NIH3T3) 2.77% | Potency (C33A) | Potency (CASKI) | Potency (Es-2) | Potency (Hek293T) | Potency (OV90) | Potency (PA-1) | Potency (Tov-21-G) | Potency (Tov112D)

C[C@@H]1C[C@@H](O)[C@]2(O)O[C@@H]3C[C@@]4(C=O)C(CC[C@@H]5C4CC[C@]4(C)[C@@](O)(C6=CC(=O)OC6)CC[C@]54O)C[C@H]3OC2O1 (some centres undefined)
active: Potency [4] 709 nM | Potency [8] 1120 nM | Potency [6] 9220 nM | Potency (CRL-7250) 796 nM | Potency (HEK293) 1120 nM | Potency (HaCat) 5020 nM | Potency (C33A) 2820 nM | Potency (Es-2) 3550 nM | Potency (Hek293T) 3160 nM | Potency (Tov-21-G) 1780 nM | Potency (Tov112D) 891 nM
inactive: Potency [3] | Potency [1] | outcome [5] inactive [at 25.7 µM] | Potency [7] | max response (NIH3T3) -15.7%

CC(=O)OC[C@]12C[C@H](O)C(C)=C[C@H]1O[C@@H]1[C@H](O)[C@@H](O)[C@@]2(C)[C@]12CO2
active: Potency [4] 898 nM | Potency [8] 713 nM | Potency (CRL-7250) 4040 nM | Potency (HEK293) 1010 nM | Potency (HaCat) 10100 nM | Potency (NIH3T3) 1430 nM | Potency (C33A) 5620 nM | Potency (CASKI) 7940 nM | Potency (Es-2) 6310 nM | Potency (Hek293T) 1780 nM | Potency (OV90) 12600 nM | Potency (PA-1) 2000 nM | Potency (Tov-21-G) 8910 nM | Potency (Tov112D) 10000 nM
inactive: Potency [3] | Potency [1] | Potency [2] | outcome [5] | Potency [6] | Potency [7]

C=C1[C@@H](C)[C@H]2[C@H](Cc3ccccc3)NC(=O)[C@]23OC(=O)/C=C/C(=O)CCC[C@@H](C)C/C=C/[C@H]3[C@@H]1O
active: Potency [4] 1450 nM | Potency [8] 459 nM | Potency (CRL-7250) 1640 nM | Potency (HEK293) 1840 nM | Potency (HaCat) 20600 nM | Potency (NIH3T3) 1160 nM | Potency (CASKI) 15800 nM | Potency (Es-2) 14100 nM | Potency (Hek293T) 15800 nM | Potency (PA-1) 20000 nM | Potency (Tov-21-G) 15800 nM | Potency (Tov112D) 15800 nM
inactive: Potency [3] | Potency [1] | Potency [2] | outcome [5] | Potency [6] | Potency [7]

CC1CCCC(=O)CCC/C=C/c2cc(O)cc(O)c2C(=O)O1 (centres undefined)
active: Potency [6] 14700 nM
inactive: Potency [3] | Potency [4] | Potency [2] | outcome [5] | Potency [7] | max response (CRL-7250) 3.12% | max response (HEK293) -3.13% | max response (HaCat) 2.86% | max response (NIH3T3) -2.03% | Potency (C33A) | Potency (CASKI) | Potency (Es-2) | Potency (Hek293T) | Potency (OV90) | Potency (Tov-21-G) | Potency (Tov112D)

C[C@]12CC[C@H](O)C[C@H]1CC[C@@H]1[C@@H]2[C@H](O)C(=O)[C@]2(C)[C@@H](c3ccc(=O)oc3)CC[C@]12O
active: Potency [4] 20.5 nM | Potency [8] 51.5 nM | Potency (CRL-7250) 41.1 nM | Potency (HEK293) 32.6 nM | Potency (HaCat) 130 nM | Potency (CASKI) 398 nM | Potency (Es-2) 89.1 nM | Potency (OV90) 282 nM | Potency (PA-1) 79.4 nM
inactive: Potency [3] | Potency [1] | Potency [2] | outcome [5] | Potency [6] | Potency [7] | max response (NIH3T3) -1.67%

O=C(OC[C@H]1O[C@@H](Oc2ccc(O)cc2CO)[C@H](O)[C@@H](O)[C@@H]1O)c1ccccc1
inactive: Potency [4] | Potency [1] | Potency [2] | outcome [5] | Potency [7] | max response (CRL-7250) 2.78% | max response (HEK293) 0.485% | max response (HaCat) -28.3% | Potency (C33A) | Potency (CASKI) | Potency (Es-2) | Potency (Hek293T) | Potency (OV90) | Potency (PA-1) | Potency (Tov-21-G) | Potency (Tov112D)
active: Potency [6] 3670 nM

CC1=C[C@H]2O[C@@H]3C[C@H]4OC(=O)/C=C/C=C/C(=O)OCC/C(C)=C/C(=O)OC[C@@]2(CC1)[C@]4(C)[C@]31CO1
active: Potency [4] 5.6 nM | Potency [8] 3.2 nM | Potency (CRL-7250) 25.2 nM | Potency (HEK293) 8 nM | Potency (HaCat) 112 nM | Potency (NIH3T3) 28.2 nM | Potency (CASKI) 112 nM | Potency (Es-2) 25.1 nM | Potency (PA-1) 70.8 nM | Potency (Tov-21-G) 89.1 nM
inactive: Potency [3] | Potency [1] | Potency [2] | outcome [5] inactive [at 25.7 µM] | Potency [6] | Potency [7]

CC[C@H]1C2CC3[C@@H]4N(C)c5ccccc5[C@]45C[C@@H]([C@H]2[C@H]5O)N3[C@@H]1O
inactive: Potency [3] | Potency [4] | Potency [8] | Potency [1] | outcome [5] | Potency [7] | max response (CRL-7250) -2.01% | max response (HEK293) 0.828% | max response (HaCat) 4.96% | Potency (C33A) | Potency (CASKI) | Potency (Es-2) | Potency (Hek293T) | Potency (OV90) | Potency (PA-1) | Potency (Tov-21-G) | Potency (Tov112D)
